This is part of a sample that, as a whole, favours compounds with a hit. Of some 83,000 tested, about 20% had one in any assay.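 How to read the values: 0–100, growth inhibition (40 = 60% inhibited); 0, no net growth; -100 to 0, cell death (-40 = 40% of starting cells died; -100 = all dead).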 A number with no mark means an inactive call. Active and inactive are the calls of the source. The calls were made as follows: active = growth percent below 10; inactive = the rest.

The assay concerns OVCAR-8 ovarian. The experiment in a line: NCI-60 one-dose screen, 48 h (100 = growth as untreated, 0 = no growth, -100 = all killed). The following applies: 10 µM.
On to `C#CCNC(=O)CCC(=O)OC[C@]12CC[C@@H](C(=C)C)[C@@H]1C1CC[C@@H]3[C@@]4(C)CCCNC(C)(C)[C@@H]4CC[C@@]3(C)[C@]1(C)CC2` (some centres undefined), for which the growth was -59.9% (active).
The result for `Cc1ccc(-c2nc(Nc3ccc(S(N)(=O)=O)cc3)c3ccccc3n2)cc1` reads 63.2%.
On to `N#Cc1ccc(-c2nn(-c3ccc(C(=O)O)cc3)cc2CNc2cccc(Br)c2)cc1`, for which the growth is 49%.
Under `Cc1noc2c(Cc3ccc([N+](=O)[O-])cc3)nn(CC(=O)N/N=C/c3ccc(Br)cc3)c(=O)c12` stands 48.9%; under `Cc1ccc(/C=C/C(=O)c2ccc(NC(=O)CSc3nnc(-c4c[nH]c5ccccc45)n3-c3ccccc3)cc2)c(C)c1`, 1.17% (active).
Under `O=C1c2ccccc2C(=O)c2c1c(C(=O)c1ccc(Cl)cc1)n1c2ccc2c3ccccc3ccc21` stands 103%.
The result for `COc1ccc(C(=O)Nc2sc3c(c2C#N)CCC(=O)C3)cc1C(F)(F)F` reads 2.79% (active).
For the compound `COc1ccc(C2NC(=S)NC(C)=C2C(=O)OC(C)C)cc1OC` (centres undefined), the growth is 106%.
The result for `COc1ccc(OC)c(/C=N/NC(=O)c2ccc3nc(-c4ccc(Cl)cc4)[nH]c3c2)c1` reads 82.8%; that for `Nc1nc(Nc2ccc(Cl)cc2)n(Cc2cccc(Br)c2)n1`, 2.52% (active); that for `O=C(CSc1nnc(-c2ccc3nc(-c4ccc(Cl)cc4)[nH]c3c2)o1)Nc1ccc(Br)cc1`, -43.5% (active).
Consider `COc1cc2c(cc1OC)CN(CCCCOc1cc(O)c3c(=O)cc(-c4ccccc4)oc3c1)CC2`, for which the growth is 85.1%.
Under `O=C(CSc1nnc(-c2c[nH]c3ccccc23)n1-c1ccccc1)c1ccc(Br)cc1` stands 43.5%.
In the case of `Cc1ccc(/C=C/C(=O)c2ccc(NC(=O)CSc3nnc(-c4c[nH]c5ccccc45)n3-c3ccccc3)cc2)cc1`, the growth was 96.4%.
As for `CC1=C(c2cc(-c3ccc(Cl)cc3)c(C#N)c(N)n2)C(c2ccccc2)NC(=S)N1` (centres undefined), the growth is 5.74% (active).
`COc1ccc(-c2cc(-c3cc(C(=O)c4ccccc4)n4ccc(C)cc34)nc(N)c2C#N)cc1`: the growth was 20.2%.
The result for `COc1cc2c3c(n(CCCNCCO)c(=O)c2cc1OC)-c1nc2c(cc1C3=O)OCO2` reads -69.3% (active).
The result for `COc1ccc(/C=C/C(=O)c2ccc(N3CCN(C)CC3)cc2)c(C(F)(F)F)c1` reads 49.6%; that for `Cn1cc(/C=N/Nc2cccc(Cl)n2)c2ccccc21`, 80.3%; that for `COc1ccc(C(=O)CSc2nnc(-c3c[nH]c4ccccc34)n2-c2ccccc2)cc1`, 15.5%.
Under `N#Cc1c(NC(=O)c2ccc(C(F)(F)F)c(Cl)c2)sc2c1CCC(=O)C2` stands -34% (active); under `COc1cc(/C=C/C(=O)c2ccc(NC(=O)CSc3nnc(-c4c[nH]c5ccccc45)n3-c3ccccc3)cc2)cc(OC)c1OC`, 50.1%.
As for `O=C(Nc1cccc([N+](=O)[O-])c1)Nc1cccc([N+](=O)[O-])c1`, the growth was 88.7%.
In the case of `COc1cc(NC(=O)CSc2nnc(-c3ccc4nc(-c5ccc(Cl)cc5)[nH]c4c3)o2)cc(OC)c1OC`, the growth is 42.1%.
Under `O=S(=O)(Nc1ncccn1)c1ccc(-n2c(-c3ccc(Br)cc3)nc(-c3ccccc3)c2-c2ccccc2)cc1` stands 50.5%; under `CCN1CCN(Cc2ccc(C(=O)Nc3cccc(-c4cn(-c5ccc6oc(=O)ccc6c5)nn4)c3)cc2C(F)(F)F)CC1`, -100% (active).
On to `Cc1cc(=O)oc2cc(OCCCCOc3ccc(/C=C/C(=O)Nc4ccc(F)c(Cl)c4)cc3)ccc12`, for which the growth was 85.2%.
Under `Cc1cc(C)nc(/N=C(\N)Nc2ccc(S(=O)(=O)Nc3nc(C)cc(C)n3)cc2)n1` stands 107%; under `Cc1cccc(-c2nc(Nc3ccccc3C(=O)O)c3ccccc3n2)c1`, 60.3%; under `C=C1CCC2C3(C)COC(c4cccc(F)c4)OC3CCC2(C)C1CC(O)C1=CCOC1=O` (centres undefined), 15.1%.
Consider `CC1CC(c2ccc(N(C)C)cc2)=NN1c1nc(O)c(C2=c3cc(Br)ccc3=NC2=O)s1` (centres undefined), for which the growth is 83%.
The result for `C/C(=N\NC(N)=S)c1ccc(Nc2nc(SC(C)C)nc(-c3ccccc3)c2C#N)cc1` reads 30.5%; that for `O=c1c2ccccc2nc(COc2ccccc2)n1/N=C/c1ccc(N2CCCC2)cc1`, 99%.
Under `CN1CCN(Cc2ccc(NC(=O)c3cncc(C#Cc4cnc5ccc(N[C@H]6CCOC6)nn45)c3)cc2C(F)(F)F)CC1` stands -94.4% (active).
